Data as given in PubChem BioAssay AID1508622 (National Center for Advancing Translational Sciences (NCATS), 2021).
Calls of active or inactive are those of the source. Where a call stands in place of a potency, no number is given. Calls come from the whole dose curve; as a rule, active = well fitted activation curve with a large enough effect; inconclusive = small, poorly fitted or top-dose-only effect; inactive = no such curve, though single readings can be large or run the other way.
Potency is the fitted concentration of half-maximal effect.

Assay: Confirmatory qHTS for Identification of Small Molecule Activators of Huntingtin-Antisense Promoter Activity
Settings: HEK293 HTT-AS promoter firefly luciferase reporter, 24 h; series mostly up to 57.5 µM
Procedure, shortened: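 2,500 luciferase reporter HEK293 cells/well; 24 h culture; cpds up to 57.5 uM final, PTC124 50 uM ctrl; 24 h, 37C; Dual-Glo FLuc reagent, 10 min RT; lum. Norm.: vehicle 0%, zero RLU -100%.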
For `O=C(Nc1cccc(Cl)c1)c1ccc(F)c(S(=O)(=O)N2CCC3(CC2)OCCO3)c1`, the Potency was “inactive”.
With `COc1ccc(N2CCN(C(CNC(=O)C(=O)NCCc3ccccc3)c3cccnc3)CC2)cc1` (centres undefined) the Potency was “inactive”.
For `Cc1nc(N2CCCC2)ncc1C(=O)Nc1ccc(OC(F)(F)F)cc1`, the Potency was “inactive”.
For `COc1ccc(CNC(=O)c2ccc3c(c2)CCN3S(=O)(=O)c2ccc(Cl)cc2)cc1`, the Potency was “inactive”.
For `COC[C@H](NC(=O)c1cnc(C)s1)C(=O)N[C@@H](COC)C(=O)N[C@@H](Cc1ccccc1)C(=O)[C@@]1(C)CO1`, the Potency was “inactive”.
In the case of `O=C(NC1CCCCC1)c1ccc(CSc2nc3cccnc3n2Cc2cccc(F)c2)cc1`, the Potency was “inactive”.
In the case of `CC(=O)N1CCCc2cc(S(=O)(=O)N3CCN(c4ccccc4F)CC3)ccc21`, the Potency was “inactive”.
In the case of `COc1ccc(Nc2nc(-c3ccc(C)cc3)nc3ccccc23)c(OC)c1`, the Potency was “inactive”.
With `Cc1cccc(CNC(=O)C2CCN(S(=O)(=O)c3ccc4c(c3)CCCN4C(=O)C3CCC3)CC2)c1` the Potency was “inactive”.
For `CSc1cccc(NC(=O)C2CCN(S(=O)(=O)c3ccc4[nH]c5c(c4c3)CCCCC5)CC2)c1`, the Potency was “inactive”.
In the case of `CCCc1cc(N2CCN(c3ccccc3)CC2)n2cnnc2n1`, the Potency was “inactive”.
With `O=C(Nc1cc(Cl)cc(Cl)c1)c1ccc(F)c(S(=O)(=O)N2CCc3ccccc32)c1` the Potency was “inactive”.
In the case of `CCc1ccc(C2CC(=O)Nc3c2c(C)nn3-c2nc(C)cc(C)n2)cc1` (centres undefined), the Potency was “inactive”.
With `Cc1cccc(-c2nc3scc(CCNS(=O)(=O)c4ccc(Oc5ccccc5)cc4)n3n2)c1` the Potency was “inactive”.
With `CCOc1ccc(S(=O)(=O)N(C(=O)c2ccncc2)c2ccc3oc(C)c(C(=O)OC)c3c2)cc1` the Potency was “inactive”.
For `Cc1ccc(C(=O)N2CCc3cc(CNC(=O)CSc4ccccc4)ccc32)cc1`, the Potency was “inactive”.
In the case of `COCCNc1nc2c(c(=O)n(C)c(=O)n2C)n1Cc1c(F)cccc1Cl`, the Potency was “inactive”.
For `CCCOc1ccc(C(=O)Nc2ccc(-c3cc4ccccc4oc3=O)c(C)c2)cc1`, the Potency was “inactive”.
In the case of `CCc1c(C)sc2c1CCN(Cc1ccc(F)cc1)C2c1ccccc1` (centres undefined), the Potency was “inactive”.
In the case of `CC(C)c1ccc(CNC(=O)c2ccc(N3CCCC3)c(NC(=O)NCc3ccccc3)c2)cc1`, the Potency was “inactive”.
In the case of `CN(C)S(=O)(=O)c1ccc(C(=O)NCCSc2c(-c3ccc(Br)cc3)[nH]c3ccccc23)cc1`, the Potency was “inactive”.
In the case of `CCOc1ccccc1CNC(=O)C(CC)n1nc(C)c2c(C)n(-c3ccccc3)nc2c1=O` (centres undefined), the Potency was “inactive”.
In the case of `CCc1ccc(NC(=O)c2ccc(F)c(S(=O)(=O)N(C)C3CCCCC3)c2)cc1`, the Potency was “inactive”.
In the case of `CC(C)C[C@@H](C=O)NC(=O)[C@H](CC(C)C)NC(=O)[C@H](CC(C)C)NC(=O)OCc1ccccc1`, the Potency was “inactive”.
With `COc1ccc(C(C)n2c(C)c3c(C)nnc(C)c3c2C)cc1` (centres undefined) the Potency was “inactive”.
In the case of `O=C(CN1C(=O)C2(SCC(=O)N2c2ccc(F)c(F)c2)c2ccccc21)Nc1cccc(Cl)c1` (centres undefined), the Potency was “inactive”.
In the case of `CCCc1cc(N2CCN(c3cccc(C)c3C)CC2)n2cnnc2n1`, the Potency was “inactive”.
For `CCOC(=O)C1CCCN(C(=O)Cn2c(=O)cc(C)c3c(C)nn(C)c32)C1` (centres undefined), the Potency was “inactive”.
In the case of `CCc1ccccc1-n1nnc(-c2nsc(NC(=O)c3ccc(C)c(C)c3)n2)c1C`, the Potency was “inactive”.
With `CCCCC(=O)Nc1cccc(-c2nc3ccccc3s2)c1` the Potency was 3.01 µM (active).
For `O=C(Nc1ccc(F)cc1)C1CCN(S(=O)(=O)c2ccc3c(c2)CCCN3C(=O)C2CCC2)CC1`, the Potency was “inactive”.
For `Cc1cccc(OCC(=O)Nc2ccc3c(c2)N(C)C(=O)c2ccccc2S3)c1`, the Potency was “inactive”.
For `O=C(CSc1nc(-c2ccc(F)cc2)[nH]c1-c1ccc(F)cc1)Nc1ccc2c(c1)OCCO2`, the Potency was “inactive”.
With `Cc1ccc(C)c(N2CCN(C(=O)CCS(=O)(=O)c3ccc4c(c3)CC(=O)N4C)CC2)c1` the Potency was “inactive”.
In the case of `CC(C)c1ccc(NC(=O)c2ccc(F)c(S(=O)(=O)N3CCc4ccccc43)c2)cc1`, the Potency was “inactive”.
In the case of `COc1ccccc1CNC(=O)c1ccc(N2CCCC2)c(NC(=O)NCc2ccc(C)cc2)c1`, the Potency was “inactive”.
For `Cc1ccc(Cl)cc1N1CCN(C(=O)c2ccc3c(c2)N(Cc2ccc(F)cc2)CCS3)CC1`, the Potency was “inactive”.
With `O=C(NCc1ccccc1)C(=O)NCC(c1ccco1)S(=O)(=O)c1ccc(Cl)cc1` (centres undefined) the Potency was “inactive”.
For `CCOc1ccc(CCNC(=O)c2sc3ncccc3c2-n2c(C)ccc2C)cc1`, the Potency was “inactive”.
